This is an account of results in ChEMBL document CHEMBL3988442, “University of Dundee, Small-Polar-MMV Screening Library” (2021).

For one test, the target named is T1, Tyrosyl-tRNA synthetase, putative (Trypanosoma cruzi (strain CL Brener)) (UniProt Q4DSP6).
T1 sequence (whole entry): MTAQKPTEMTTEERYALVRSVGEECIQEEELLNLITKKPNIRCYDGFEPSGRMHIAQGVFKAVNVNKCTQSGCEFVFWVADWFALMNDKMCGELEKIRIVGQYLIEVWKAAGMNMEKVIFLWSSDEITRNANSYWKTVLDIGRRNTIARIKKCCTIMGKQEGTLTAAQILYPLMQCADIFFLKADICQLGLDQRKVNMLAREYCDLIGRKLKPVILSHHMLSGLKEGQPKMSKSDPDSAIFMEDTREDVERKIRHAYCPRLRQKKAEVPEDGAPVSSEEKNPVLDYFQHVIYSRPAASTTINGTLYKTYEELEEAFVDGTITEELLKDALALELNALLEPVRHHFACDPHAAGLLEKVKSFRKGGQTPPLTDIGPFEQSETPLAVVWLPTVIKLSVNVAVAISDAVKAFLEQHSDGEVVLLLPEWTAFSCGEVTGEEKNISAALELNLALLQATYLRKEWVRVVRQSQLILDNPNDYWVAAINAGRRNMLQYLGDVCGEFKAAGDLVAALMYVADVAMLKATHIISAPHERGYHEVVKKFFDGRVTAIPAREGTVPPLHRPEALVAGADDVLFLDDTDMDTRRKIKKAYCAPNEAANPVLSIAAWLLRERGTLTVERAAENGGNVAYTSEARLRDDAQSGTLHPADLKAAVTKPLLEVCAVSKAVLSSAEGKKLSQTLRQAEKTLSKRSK
Briefly: Trypanosoma cruzi tyrosyl tRNA synthetase (TcYRS) _High Tyrosine SOP. It is filed as functional. Set-up: scale not given: in the data most compounds retested in dose-response had high values. The note with it: 30 µM.
Regarding `Cc1ccccc1CNC(=O)CN1CCN(Cc2nccn2C)CC1`, the Percent Effect worked out at 8.37%.

In the case of `CCC(=O)N1CCC2(CC1)c1nc[nH]c1CCN2S(C)(=O)=O`, the Percent Effect was determined as 5.26%.

With `Cc1cc(C)n(-c2cncc(NCCNC(=O)CC3CCCC3)n2)n1`, the Percent Effect was determined as 1.07%.

For `Cn1ccnc1CNC(=O)N(CCCO)C1CCCc2ccccc21` (stereo not given), the Percent Effect came out at 2.13%.

On to `Cc1cccc(CCC(=O)N2CCOCC2c2c(C)n[nH]c2C)c1` (stereo not given), for which the Percent Effect is -3.23%.

Consider `COc1ccc(CC(=O)N2CCCCC2Cn2cccn2)cc1OC` (stereo not given), for which the Percent Effect was 0%.

With `O=C(c1ccc[nH]1)N1CCC2(CC1)C(=O)Nc1ccccc12`, the Percent Effect worked out at 5.38%.

`Cc1ccc(CN2CCCC3(COCCN(Cc4c[nH]nn4)C3)C2)o1` (stereo not given): the Percent Effect is 7.29%.

With `CCSc1ccc(C(=O)Nc2c(C)nn(C(C)C)c2C)cn1`, the Percent Effect was found to be 0%.

For `N#CC1(C(=O)N2CCN(Cc3cscn3)CC2)CCCC1`, the Percent Effect worked out at 0.493%.

As to `CN(C)C(CNC(=O)c1cc2c([nH]c1=O)CCCC2=O)c1ccsc1` (stereo not given), the Percent Effect came to 5.94%.

For the compound `Cn1nccc1C1CCN(CC(O)c2cccc(F)c2)CC1` (stereo not given), the Percent Effect was -0.493%.

On to `CC(C)N1CCC(Cc2cnc(-c3cccc(C(=O)O)c3)cn2)C1` (stereo not given), for which the Percent Effect amounted to 0%.

As for `Cc1cn2c(n1)CCC(NC(=O)CCn1cncn1)C2` (stereo not given), the Percent Effect was -1.48%.

For `Cc1nc(CN(Cc2cccs2)C2CCS(=O)(=O)C2)oc1C` (stereo not given), the Percent Effect was determined as 5.42%.

For `c1csc(-c2nc(CN3CCOC(Cn4cccn4)C3)co2)c1` (stereo not given), the Percent Effect worked out at 7.39%.

For the compound `CC1N(CC2CC2)C(=O)COC12CCN(Cc1nccs1)CC2` (stereo not given), the Percent Effect was 4.17%.

For the compound `Cc1nn(CC(=O)N2CCN(c3ccccc3F)CC2)c(C)c1Cl`, the Percent Effect turned out to be 4.3%.

For the compound `c1nc2c(c(C3CC3)n1)CCN(CC1CCOC1)CC2` (stereo not given), the Percent Effect is 5.41%.

Take `Cc1nc(CN2CCCC(NCCOc3ccccc3)C2)no1` (stereo not given): the Percent Effect came to 2.46%.

Consider `COc1c(C2CCCN2C(=O)c2cc(Cl)c[nH]2)c(C)nn1C` (stereo not given), for which the Percent Effect turned out to be 9.9%.

As for `Cc1cc(C)c2cc(CNCc3ccccc3)c3nn(C)c(=O)n3c2c1`, the Percent Effect amounted to 4.3%.

In the case of `CC(O)CN(CC(=O)NC(=O)NC1CC1)c1ccccc1` (stereo not given), the Percent Effect worked out at 5.71%.

Take `Cc1cc(C)c2nc(CN3CCCC(c4cc[nH]n4)C3)cc(O)c2c1` (stereo not given): the Percent Effect was 3.7%.

Consider `CCOc1ncccc1NC(=O)c1cc(C)c(C)s1`, for which the Percent Effect was -3.16%.

In the case of `CN(C)CC(=O)N1Cc2nc(C(=O)NCc3ccncc3)oc2C1`, the Percent Effect is 0%.

Take `CCn1cnnc1CNC(=O)CCC(=O)c1ccc2c(c1)OCCO2`: the Percent Effect is 10.3%.

`CC(Oc1ccccc1C(F)(F)F)C(=O)NS(=O)(=O)C(C)C` (stereo not given): the Percent Effect worked out at 6.93%.

For the compound `Cn1c(C2CC2)nc2c1CCN(CC(=O)Nc1nncs1)C2`, the Percent Effect was determined as 4.85%.

As to `N#Cc1ncn(CCC(=O)Nc2ccc(Cl)cc2F)n1`, the Percent Effect was found to be 11.5%.

On to `Cc1cn2c(n1)CCC(NC(=O)c1nc(C)ncc1Cl)C2` (stereo not given), for which the Percent Effect is 4.76%.

For the compound `CN(C)c1ncc(CN2CCOC(C(=O)Nc3ccccc3)C2)cn1` (stereo not given), the Percent Effect was found to be 3.19%.

As to `CC(=O)Nc1cc(C(=O)N2CCOCC2c2ccc(C)o2)ccc1F` (stereo not given), the Percent Effect is 0.546%.

Take `Cc1cnccc1CN1C[C@@H](O)[C@H](Oc2ccccc2)C1`: the Percent Effect was 2.15%.

As to `CC1=N[C@@]2(CC[C@@H]3CN(S(=O)(=O)N(C)C)C[C@@H]32)C(=O)N1CC(C)C`, the Percent Effect is 5.41%.

Take `CCCS(=O)(=O)N1CCN(c2cc(-n3nc(C)cc3C)nc(C)n2)CC1`: the Percent Effect worked out at 2.15%.

For the compound `O=C(O)c1nnn(Cc2cccc(C(F)(F)F)c2)c1-c1cccnc1`, the Percent Effect stood at 7.41%.

For the compound `CC(C)(N)CN1CCC(c2nnc(CN3CCCC3)n2C2CC2)CC1`, the Percent Effect was 2.73%.

With `Cc1cccc(CNC(=O)CNc2cc(CO)ccc2Cl)c1`, the Percent Effect stood at 4.25%.

Regarding `COCC1CC2(CCN(Cc3cnn(C)c3)CC2)CN1c1ncccn1` (stereo not given), the Percent Effect stood at 7.53%.

The next test deals with T1, Tyrosyl-tRNA synthetase, putative (Trypanosoma cruzi (strain CL Brener)). Briefly: Trypanosoma cruzi tyrosyl tRNA synthetase (TcYRS) SOP. It is filed as functional. Set-up: scale not given: direction of the effect not stated beside the values. Conditions: 30 µM.
On to `Cc1ccccc1CNC(=O)CN1CCN(Cc2nccn2C)CC1`, for which the Percent Effect came to 25.9%.

Take `CCC(=O)N1CCC2(CC1)c1nc[nH]c1CCN2S(C)(=O)=O`: the Percent Effect was 10.3%.

Take `Cc1cc(C)n(-c2cncc(NCCNC(=O)CC3CCCC3)n2)n1`: the Percent Effect was found to be 8.64%.

As for `Cn1ccnc1CNC(=O)N(CCCO)C1CCCc2ccccc21` (stereo not given), the Percent Effect worked out at 10.4%.

For the compound `Cc1cccc(CCC(=O)N2CCOCC2c2c(C)n[nH]c2C)c1` (stereo not given), the Percent Effect was -7.5%.

For the compound `COc1ccc(CC(=O)N2CCCCC2Cn2cccn2)cc1OC` (stereo not given), the Percent Effect was 10.4%.

For `O=C(c1ccc[nH]1)N1CCC2(CC1)C(=O)Nc1ccccc12`, the Percent Effect worked out at 23.5%.

On to `Cc1ccc(CN2CCCC3(COCCN(Cc4c[nH]nn4)C3)C2)o1` (stereo not given), for which the Percent Effect worked out at 10%.

For `CCSc1ccc(C(=O)Nc2c(C)nn(C(C)C)c2C)cn1`, the Percent Effect stood at 1.24%.

For `N#CC1(C(=O)N2CCN(Cc3cscn3)CC2)CCCC1`, the Percent Effect is 1.27%.

Regarding `CN(C)C(CNC(=O)c1cc2c([nH]c1=O)CCCC2=O)c1ccsc1` (stereo not given), the Percent Effect was 18.3%.

As for `Cn1nccc1C1CCN(CC(O)c2cccc(F)c2)CC1` (stereo not given), the Percent Effect is -8.86%.

On to `CC(C)N1CCC(Cc2cnc(-c3cccc(C(=O)O)c3)cn2)C1` (stereo not given), for which the Percent Effect came to 9.09%.

Regarding `Cc1cn2c(n1)CCC(NC(=O)CCn1cncn1)C2` (stereo not given), the Percent Effect was found to be 1.24%.

As for `Cc1nc(CN(Cc2cccs2)C2CCS(=O)(=O)C2)oc1C` (stereo not given), the Percent Effect was 23.5%.

Regarding `c1csc(-c2nc(CN3CCOC(Cn4cccn4)C3)co2)c1` (stereo not given), the Percent Effect came to 23.5%.

`CC1N(CC2CC2)C(=O)COC12CCN(Cc1nccs1)CC2` (stereo not given): the Percent Effect came to 6.17%.

For the compound `Cc1nn(CC(=O)N2CCN(c3ccccc3F)CC2)c(C)c1Cl`, the Percent Effect is 23.5%.

With `c1nc2c(c(C3CC3)n1)CCN(CC1CCOC1)CC2` (stereo not given), the Percent Effect turned out to be 15.4%.

Turning to `Cc1nc(CN2CCCC(NCCOc3ccccc3)C2)no1` (stereo not given), the Percent Effect is -1.27%.

With `COc1c(C2CCCN2C(=O)c2cc(Cl)c[nH]2)c(C)nn1C` (stereo not given), the Percent Effect was -3.66%.

Regarding `Cc1cc(C)c2cc(CNCc3ccccc3)c3nn(C)c(=O)n3c2c1`, the Percent Effect was 3.9%.

Take `CC(O)CN(CC(=O)NC(=O)NC1CC1)c1ccccc1` (stereo not given): the Percent Effect amounted to 2.35%.

Regarding `Cc1cc(C)c2nc(CN3CCCC(c4cc[nH]n4)C3)cc(O)c2c1` (stereo not given), the Percent Effect is 14.6%.

In the case of `CCOc1ncccc1NC(=O)c1cc(C)c(C)s1`, the Percent Effect stood at 2.56%.

As to `CN(C)CC(=O)N1Cc2nc(C(=O)NCc3ccncc3)oc2C1`, the Percent Effect was 20%.

Regarding `CCn1cnnc1CNC(=O)CCC(=O)c1ccc2c(c1)OCCO2`, the Percent Effect came to 23.5%.

Take `CC(Oc1ccccc1C(F)(F)F)C(=O)NS(=O)(=O)C(C)C` (stereo not given): the Percent Effect was determined as 11%.

In the case of `Cn1c(C2CC2)nc2c1CCN(CC(=O)Nc1nncs1)C2`, the Percent Effect is 7.32%.

For the compound `N#Cc1ncn(CCC(=O)Nc2ccc(Cl)cc2F)n1`, the Percent Effect is 21%.

For the compound `Cc1cn2c(n1)CCC(NC(=O)c1nc(C)ncc1Cl)C2` (stereo not given), the Percent Effect came to 18.8%.

Regarding `CN(C)c1ncc(CN2CCOC(C(=O)Nc3ccccc3)C2)cn1` (stereo not given), the Percent Effect amounted to 14.1%.

Turning to `CC(=O)Nc1cc(C(=O)N2CCOCC2c2ccc(C)o2)ccc1F` (stereo not given), the Percent Effect came out at 3.7%.

As to `Cc1cnccc1CN1C[C@@H](O)[C@H](Oc2ccccc2)C1`, the Percent Effect was -1.3%.

Regarding `CC1=N[C@@]2(CC[C@@H]3CN(S(=O)(=O)N(C)C)C[C@@H]32)C(=O)N1CC(C)C`, the Percent Effect was found to be 10.3%.

Consider `CCCS(=O)(=O)N1CCN(c2cc(-n3nc(C)cc3C)nc(C)n2)CC1`, for which the Percent Effect was -3.7%.

In the case of `O=C(O)c1nnn(Cc2cccc(C(F)(F)F)c2)c1-c1cccnc1`, the Percent Effect was found to be 12.8%.

As for `CC(C)(N)CN1CCC(c2nnc(CN3CCCC3)n2C2CC2)CC1`, the Percent Effect was 6.17%.

For the compound `Cc1cccc(CNC(=O)CNc2cc(CO)ccc2Cl)c1`, the Percent Effect was determined as 7.79%.

Take `COCC1CC2(CCN(Cc3cnn(C)c3)CC2)CN1c1ncccn1` (stereo not given): the Percent Effect stood at 18.5%.
